Results from PubChem BioAssay (Tox21).
Records with an inconclusive call do not appear. Calls of active or inactive are those of the source. Unless noted, calls come from the whole dose curve; as a rule, active = well fitted curve in the direction sought with a large enough effect in the repeat runs; inconclusive = weak or mixed curves; inactive = no such curve, though single readings can be large; an effect the other way counts as inactive or inconclusive.

Legend:
[1] = biological target: Peroxisome proliferator-activated receptor delta (Homo sapiens) (UniProt Q03181); experiment: qHTS assay to identify small molecule agonists of the peroxisome proliferator-activated receptor delta (PPARd) signaling pathway (AID 743212; calls by dose curve)
Procedure, shortened: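 HEK293H UAS-bla reporter cells, human PPARd system; compounds delivered in DMSO after 5 h plating, then at 37 C. Beta-lactamase FRET read, 2 h RT substrate step.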

[2] = qHTS assay to identify small molecule antagonists of the peroxisome proliferator-activated receptor delta (PPARd) signaling pathway - cell viability counter screen (AID 743213); note: nearly all actives have a fitted effect of over 50% in size
Procedure, shortened: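 Same-well viability: cells pre-incubated 5 h, dosed with compound plus 300 nM L165041, kept 17 h at 37 C, FRET substrate 2 h RT, then CellTiter-Glo 30 min RT and luminescence.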

[3] = biological target: Peroxisome proliferator-activated receptor delta (Homo sapiens) (UniProt Q03181); experiment: qHTS assay to identify small molecule antagonists of the peroxisome proliferator-activated receptor delta (PPARd) signaling pathway (AID 743215; active = well fitted inhibition curve with a large enough effect in the signal ratio in the repeat runs, not every such curve was filed as active; the % refers to the signal ratio;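 note: cells stimulated with agonist L165041 at 300 nM final during compound exposure; series mostly up to about 62 µM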)
Procedure, shortened: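 HEK293H UAS-bla, PPARd; agonist L165041 300 nM final with cpd in DMSO; 37 C 17 h; FRET substrate, RT 2 h; fluorescence intensity.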

[4] = qHTS assay to identify small molecule agonists of the farnesoid-X-receptor (FXR) signaling pathway - cell viability counter screen (AID 743218); note: nearly all actives have a fitted effect of over 45% in size
Procedure, shortened: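 Parallel cytotoxicity test: compound-treated (16 h, 37 C) HEK 293T FXR-bla reporter cells were lysed with CellTiter-Glo and luminescence recorded.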

[5] = qHTS assay to identify small molecule antagonists of the farnesoid-X-receptor (FXR) signaling pathway - cell viability counter screen (AID 743221; active = well fitted cell-killing curve with a large enough effect in the repeat runs, not every such curve was filed as active; note: nearly all actives have a fitted effect of over 50% in size)
Procedure, shortened: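 GeneBLAzer FXR-UAS-bla HEK 293T cells, compound plus chenodeoxycholic acid (50 uM final), 16 h at 37 C. CellTiter-Glo added to the same wells after the beta-lactamase read; luminescence read after 30 min at room temperature as viability.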

[6] = biological target: Vitamin D3 receptor (Homo sapiens) (UniProt P11473); experiment: qHTS assay to identify small molecule agonists of the vitamin D receptor (VDR) signaling pathway (AID 743222; calls by dose curve)
Procedure, shortened: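 In VDR-bla cells, compound-induced beta-lactamase expression is quantified by FRET substrate fluorescence. Treatment lasts 16 h at 37C; substrate develops 2 h at room temperature.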

[7] = biological target: Bile acid receptor (Homo sapiens) (UniProt Q96RI1); experiment: qHTS assay to identify small molecule antagonists of the farnesoid-X-receptor (FXR) signaling pathway (AID 743217; active = well fitted inhibition curve with a large enough effect in the signal ratio in the repeat runs, not every such curve was filed as active; the % refers to the signal ratio)
Procedure, shortened: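 GeneBLAzer FXR-UAS-bla HEK 293T, CDCA-stimulated (50 uM final). Compound treatment 16 h, 37 °C. Detection: beta-lactamase cleavage of B/G FRET substrate, fluorescence.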

[8] = biological target: Bile acid receptor (Homo sapiens) (UniProt Q96RI1); experiment: qHTS assay to identify small molecule agonists of the farnesoid-X-receptor (FXR) signaling pathway (AID 743220; active = well fitted activation curve with a large enough effect in the signal ratio in the repeat runs, not every such curve was filed as active; the % refers to the signal ratio)
Procedure, shortened: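 Beta-lactamase reporter under UAS control in GeneBLAzer FXR HEK 293T cells (5000/well) measured with LiveBLAzer FRET substrate after 2 h at room temperature. Compound exposure lasted 16 h at 37C.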

[9] = qHTS assay to identify small molecule agonists of the vitamin D receptor (VDR) signaling pathway - cell viability counter screen (AID 743224); note: series mostly up to about 63 µM; nearly all actives have a fitted effect of over 50% in size
Procedure, shortened: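 Plated VDR-bla cells (4 h, 37C) received compound, incubated 16 h, then LiveBLAzer substrate 2 h RT; CellTiter-Glo added afterwards, luminescence read at 30 min.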

[10] = biological target: Vitamin D3 receptor (Homo sapiens) (UniProt P11473); experiment: qHTS assay to identify small molecule antagonists of the vitamin D receptor (VDR) signaling pathway (AID 743223; active = well fitted inhibition curve with a large enough effect in the signal ratio in the repeat runs, not every such curve was filed as active; the % refers to the signal ratio)
Procedure, shortened: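 VDR-bla cells were treated with compound plus 3 nM final 1alpha,25-dihydroxyvitamin D3 for 16 h at 37C. Beta-lactamase reporter read by B/G FRET substrate fluorescence after 2 h at room temperature. qHTS format.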

Measured: outcome

Peroxisome proliferator-activated receptor delta (Homo sapiens), sequence (Q03181 whole entry, looked up): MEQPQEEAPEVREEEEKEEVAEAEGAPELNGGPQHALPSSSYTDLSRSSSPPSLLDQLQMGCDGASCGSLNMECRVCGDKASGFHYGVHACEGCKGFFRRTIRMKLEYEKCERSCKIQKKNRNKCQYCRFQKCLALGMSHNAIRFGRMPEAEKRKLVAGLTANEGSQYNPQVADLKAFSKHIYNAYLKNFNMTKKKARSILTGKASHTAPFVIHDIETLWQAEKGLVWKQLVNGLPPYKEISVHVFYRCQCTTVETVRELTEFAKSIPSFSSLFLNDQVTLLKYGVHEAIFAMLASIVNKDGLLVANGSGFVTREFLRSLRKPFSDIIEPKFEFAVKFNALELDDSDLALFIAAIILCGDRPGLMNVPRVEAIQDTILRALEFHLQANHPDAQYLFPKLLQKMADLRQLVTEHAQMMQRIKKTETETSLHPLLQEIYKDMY
Vitamin D3 receptor (Homo sapiens), sequence (P11473 whole entry, looked up): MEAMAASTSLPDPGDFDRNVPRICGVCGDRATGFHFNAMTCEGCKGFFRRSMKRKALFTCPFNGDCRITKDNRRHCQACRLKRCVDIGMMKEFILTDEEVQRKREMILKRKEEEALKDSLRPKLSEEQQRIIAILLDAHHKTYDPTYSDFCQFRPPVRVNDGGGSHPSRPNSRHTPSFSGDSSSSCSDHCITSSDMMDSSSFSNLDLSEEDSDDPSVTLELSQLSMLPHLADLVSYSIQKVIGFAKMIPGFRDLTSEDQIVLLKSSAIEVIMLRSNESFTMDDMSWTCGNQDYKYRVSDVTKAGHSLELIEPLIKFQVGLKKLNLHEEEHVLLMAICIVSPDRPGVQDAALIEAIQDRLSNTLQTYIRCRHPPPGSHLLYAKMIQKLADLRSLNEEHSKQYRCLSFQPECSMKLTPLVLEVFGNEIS
Bile acid receptor (Homo sapiens), sequence (Q96RI1 whole entry, looked up): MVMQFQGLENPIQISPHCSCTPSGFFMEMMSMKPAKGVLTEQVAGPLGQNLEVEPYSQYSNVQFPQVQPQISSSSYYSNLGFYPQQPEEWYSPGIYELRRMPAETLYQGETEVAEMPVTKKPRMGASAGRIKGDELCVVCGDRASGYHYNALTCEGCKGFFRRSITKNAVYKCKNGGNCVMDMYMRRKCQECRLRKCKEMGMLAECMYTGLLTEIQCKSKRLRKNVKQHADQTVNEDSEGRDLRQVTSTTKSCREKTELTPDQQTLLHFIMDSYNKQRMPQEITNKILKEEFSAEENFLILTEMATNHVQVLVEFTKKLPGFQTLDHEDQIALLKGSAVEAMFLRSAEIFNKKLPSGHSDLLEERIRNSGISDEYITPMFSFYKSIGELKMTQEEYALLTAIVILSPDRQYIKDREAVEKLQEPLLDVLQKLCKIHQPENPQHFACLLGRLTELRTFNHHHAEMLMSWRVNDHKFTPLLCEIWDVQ

CCCCOCCOC(=O)COc1cc(Cl)c(Cl)cc1Cl
inactive: [1] | [2] | [3] | [4] | [5] | [6]

CCCCc1nc(Cl)c(CO)n1Cc1ccc(-c2ccccc2-c2nn[nH]n2)cc1
inactive: [1] | [2] | [3] | [7] | [4] | [8] | [5] | [9]

CCOCC(C)O (stereo unspecified)
inactive: [1] | [2] | [3] | [4] | [8] | [5] | [6]

CCCCCCC#CC(=O)OC
inactive: [1] | [2] | [3] | [4] | [5]

[K+]
inactive: [1] | [2] | [3] | [7] | [4] | [8] | [5] | [9]

C[N+]1(CC2COC(c3ccccc3)(c3ccccc3)O2)CCCCC1 (stereo unspecified)
inactive: [1] | [2] | [3] | [7] | [4] | [8] | [5] | [9]

NC(=O)N[C@@H](CCC(=O)O)C(=O)O
inactive: [1] | [2] | [3] | [4] | [8] | [5] | [6] | [10] | [9]

CC(N)C12CC3CC(CC(C3)C1)C2 (stereo unspecified)
inactive: [1] | [2] | [3] | [4] | [8] | [5] | [9]

CC1=CCC(O)(C(C)C)CC1 (stereo unspecified)
inactive: [1] | [2] | [3] | [4] | [5] | [6]

CC(=O)Nc1ccc(OCC(O)CNC(C)C)cc1 (stereo unspecified)
inactive: [1] | [2] | [3] | [7] | [4] | [8] | [5] | [6] | [10] | [9]

CN1C(C)(C)CC(O)CC1(C)C
inactive: [1] | [2] | [3] | [7] | [4] | [8] | [5] | [6] | [10] | [9]

CC(=O)O[C@@]12CO[C@@H]1C[C@H](O)[C@@]1(C)C(=O)[C@H](O)C3=C(C)[C@@H](OC(=O)[C@H](O)[C@@H](NC(=O)OC(C)(C)C)c4ccccc4)C[C@@](O)([C@@H](OC(=O)c4ccccc4)[C@H]21)C3(C)C
inactive: [1] | [2] | [3] | [4] | [8] | [5] | [6] | [9]

CN1CCN(c2cc3c(nn2)Oc2ccccc2N3C)CC1
inactive: [1] | [2] | [3] | [4] | [5] | [6] | [10]

CC(C)(C)C(=O)c1ccccc1
inactive: [1] | [2] | [3] | [7] | [4] | [8] | [5] | [10] | [9]

COc1cc(C(=O)NCc2ccc(OCCN(C)C)cc2)cc(OC)c1OC
inactive: [1] | [2] | [3] | [4] | [5]

CCC(C)(CCCC(C)C)OC(C)=O (stereo unspecified)
inactive: [1] | [2] | [3] | [7] | [4] | [8] | [5] | [6] | [10] | [9]

CC12CCC(C(=O)C1=O)C2(C)C (stereo unspecified)
inactive: [1] | [2] | [3] | [4] | [8] | [5] | [6] | [10] | [9]

CN1CCC(=C2c3ccccc3CCc3cccnc32)CC1
inactive: [1] | [2] | [3] | [4] | [5] | [6]

CC1=CC(=O)[C@H]2C[C@@H]1C2(C)C
inactive: [1] | [2] | [3] | [7] | [4] | [8] | [5] | [6] | [9]

C=COC(=O)C(C)(CC)CCC(C)C (stereo unspecified)
inactive: [1] | [2] | [3] | [4] | [8] | [6] | [9]

C=C(C)C(=O)OCC1CCCO1 (stereo unspecified)
inactive: [1] | [2] | [3] | [4] | [8] | [5] | [6] | [10] | [9]

CC(CC=O)CC(C)(C)C (stereo unspecified)
inactive: [1] | [2] | [3] | [7] | [4] | [8] | [5] | [6] | [9]

Nc1ccn([C@@H]2O[C@H](CO)[C@@H](O)[C@@H]2O)c(=O)n1
inactive: [1] | [2] | [3] | [4] | [8] | [5] | [6]

COc1cc(C)nc(-n2nc(C)cc2OC)n1
inactive: [1] | [2] | [3] | [7] | [4] | [5] | [9]

CC(C)(C#N)Nc1nc(Cl)nc(NC2CC2)n1
inactive: [1] | [2] | [3] | [4] | [8] | [5] | [6] | [9]

CC(C)c1ccc2ncccc2c1
inactive: [1] | [2] | [3] | [7] | [4] | [8] | [5] | [9]

CC(=O)N1C[C@H](O)C[C@H]1C(=O)O
inactive: [1] | [2] | [3] | [4] | [8] | [5] | [6] | [10] | [9]
